Source: PubChem BioAssay (several laboratories)
An excerpt weighted towards active compounds, which were near 2.8% of everything screened.
KKLEB cytotox – cytotoxicity in KKLEB CF airway cells, primary screen, cytotoxicity control for CF NF-kB inhibitor project, cell-based, uHTS, fluorescence assay plates. KKLEB CF airway cells viability, ATPlite luminescence, overnight; active compounds read low; cells stimulated with P. aeruginosa culture filtrate. activity change (cytotoxicity), % at 5 µM. 360,000 compounds, 0.36% hits;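 active means corrected activity change at or below -50% at 5 µM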
TRPM1 prom inh – inhibitors of MITF-dependent TRPM1 promoter reporter, primary screen, cell-based, SK-MEL-5, single point, luciferase. SK-MEL-5 TRPM1 promoter luciferase, 24 h. inhibition, % at 12.5 µM. 330,000 compounds, 0.83% hits;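 active means mean inhibition across replicates of 60% or more, whatever share of single replicates reaches that level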
Shn3 3UTR inh – reduction of Shn3 3'UTR firefly luciferase signal, primary screen, Schnurri-3 inhibitor project, cell-based, Clone20 osteoblasts, set 2; Clone20 osteoblast Shn3 3'UTR firefly luciferase, 24 h; 360,000 compounds, 0.52% hits; inhibition, % at 12.5 µM;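 active means mean inhibition of at least 75% with every replicate also reaching 75%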
CF NFkB inh – inhibitors of PAF-induced NF-kB signaling, primary screen, cell-based, GFP fluorescence, uHTS | KKLEB NF-kB-GFP reporter, GFP fluorescence overnight | 360,000 compounds, 0.86% hits | AID 588850, 2011 | inhibition, % at 5 µM;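 active means at least 50% inhibition at 5 µM, scaled per plate between neutral and stimulator controls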;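 further: PAF is a Pseudomonas aeruginosa culture filtrate used as stimulus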
HIF-2a block – HIF-2a reporter inhibitors, primary screen, luminescence, 786-0 RCC cells; 786-0 RCC cells HIF-2a reporter, luciferase luminescence, overnight; inhibition, % at 18.8 µM; 360,000 compounds, 0.72% hits; AID 624352, 2012;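 active means inhibition of the luminescence signal of 40% or more relative to plate controls, in a single-dose primary screen at 18.75 µM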
Peg3 prom inh-1 – Peg3 promoter-driven luciferase inhibitors, primary screen, cell-based, HeLa, luciferase luminescence | HeLa PEG-Prom luciferase reporter, overnight | inhibition, % at 20 µM | 360,000 compounds, 1.7% hits;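 active means inhibition of at least 50% at 20 µM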
Peg3 prom inh-2 – Peg3 promoter reporter inhibitors, retest, confirmation, cell-based, HeLa, luciferase reporter, single concentration. 1,300 compounds, 84% hits. HeLa PEG-Prom luciferase reporter, luminescence, overnight. shares compounds with Peg3 prom inh-1. inhibition, % at 20 µM. AID 602417, 2012;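 active means at 20 µM dose, 40% or more inhibition averaged across four replicates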
Large screens that a line does not name were inactive (follow-up assays come after a bar, where shown).

CCOC(=O)C1=CN(Cc2cccc(F)c2)S(=O)(=O)N(CC)C1c1ccc(C(F)(F)F)cc1 (stereo not drawn)	none
O=C(CNCCC1=CCCCC1)Nc1ccc(N2CCCCCC2)cc1	Peg3 prom inh-1 86 | Peg3 prom inh-2 99
CC(C)(C)OC(=O)NCc1ccc(CNC(=O)c2nc[nH]c2C(=O)N2CCN(C(=O)OC(C)(C)C)CC2)cc1	Peg3 prom inh-1 51 | Peg3 prom inh-2 inactive
O=C(Oc1c(CN2CCOCC2)cc(Cl)c2cccnc12)c1ccccc1Cl	TRPM1 prom inh 76, Shn3 3UTR inh inconclusive, Peg3 prom inh-1 50 | Peg3 prom inh-2 43
COCCN(C(=O)c1ccc2c(c1)S(=O)(=O)N=C1CCCCCN12)c1c(N)n(CC(C)C)c(=O)[nH]c1=O	none
CCN(Cc1ccccc1)S(=O)(=O)c1ccc(C(=O)N(CCCN(C)C)c2nc3cc4c(cc3s2)OCO4)cc1	TRPM1 prom inh 93, Peg3 prom inh-1 87 | Peg3 prom inh-2 99
CC(C(=O)NC1CCCC1)N(C(=O)Cn1nnc(-c2ccc(F)cc2)n1)c1ccccc1F (stereo not drawn)	Peg3 prom inh-1 57 | Peg3 prom inh-2 50
COc1cc2c(oc(=O)c3cc(C)cc(OC)c32)c2c(C3OC(C)C(O)C(C)(O)C3O)ccc(O)c12 (stereo not drawn)	TRPM1 prom inh 65, HIF-2a block 58, Peg3 prom inh-1 100 | Peg3 prom inh-2 99
CCNC(=O)c1c(NC(=O)c2cc(-c3cc(C)ccc3O)n[nH]2)sc2c1CCCC2	Peg3 prom inh-1 60 | Peg3 prom inh-2 inactive
O=C(NC(C(=O)N/N=C/c1cccnc1)c1n[nH]c(=O)c2ccccc12)c1ccccc1 (stereo not drawn)	none (no result: Shn3 3UTR inh)
CN[C@H]1C[C@H]2c3[nH]c4ccc(-c5ccc(OC)cc5)cc4c3CCN2C(=O)[C@H]1[C@H](C)O	Peg3 prom inh-1 101 (no result: TRPM1 prom inh) | Peg3 prom inh-2 98
CC(=NNC(=S)N1CCN(C2CCCCCC2)CC1)c1ccccn1	TRPM1 prom inh 83, Shn3 3UTR inh 93, Peg3 prom inh-1 102 | Peg3 prom inh-2 99
O=C(NCc1ccccc1F)c1ccc2c(c1)OCO2	none
COc1ccc(/C=C/C(=O)c2ccc3c4c(cccc24)CC3)cc1OC	Peg3 prom inh-1 69 | Peg3 prom inh-2 84
Oc1c(Cl)cc(Cl)c2cccnc12	Peg3 prom inh-1 64 | Peg3 prom inh-2 66
CC(C)CC1C(=O)N(Cc2cn(CCC3OCCCO3)nn2)CCS(=O)(=O)N1Cc1ccc(-c2ccc(Cl)cc2)cc1 (stereo not drawn)	none (no result: TRPM1 prom inh)
O=c1c2ccccc2sc2nc(CCl)nn12	Peg3 prom inh-1 104 | Peg3 prom inh-2 93
Oc1ccc(C=Nc2ccc(N3CCOCC3)cc2)c(O)c1	none
COc1cc2ccccc2cc1C(=O)Nc1ccc(N2CCN(C)CC2)cc1	none
O=C(NCc1ccccc1)c1cc[n+](CC(=O)c2cccs2)cc1	none
CC1CCN(c2ccc(-c3cccs3)nn2)CC1	KKLEB cytotox -81, TRPM1 prom inh 79, HIF-2a block 78, Peg3 prom inh-1 82 | Peg3 prom inh-2 78
Cc1nc(N2CCN(c3ccccn3)CC2)c2c(C)c(C(=O)Nc3ccccc3F)sc2n1	Peg3 prom inh-1 73 | Peg3 prom inh-2 66
COc1ccc(/C=N/Nc2nncc3ccccc23)cc1	Peg3 prom inh-1 56 | Peg3 prom inh-2 46
CN[C@H]1C[C@H]2c3[nH]c4ccc(-c5cccc(C)c5)cc4c3CCN2C[C@H]1[C@H](C)O	Peg3 prom inh-1 90 (no result: TRPM1 prom inh) | Peg3 prom inh-2 98
CCN(CC)CCNC(=O)c1ccc(NC(=O)c2cccc(S(=O)(=O)N(C)C3CCCCC3)c2)cc1	TRPM1 prom inh 73, Peg3 prom inh-1 83 | Peg3 prom inh-2 89
CCN(CC)c1ccc(Nc2nc(N3CCOCC3)c3ccccc3n2)cc1	none
COc1ccc(OC)c(NC(=O)COC(=O)CSc2ccc(Cl)cc2)c1	none
COC(=O)c1ccc(C(=S)NCC2(N(C)C)CCCCC2)cc1	none
CC1(C)CC(NC(=O)c2sc3cc(Cl)ccc3c2Cl)CC(C)(C)N1	Peg3 prom inh-1 91 | Peg3 prom inh-2 100
NC(=O)CC(NC(=O)Cc1cccc2ccccc12)c1ccc(NCCOc2ccccc2)c([N+](=O)[O-])c1 (stereo not drawn)	Peg3 prom inh-1 54 | Peg3 prom inh-2 inactive
COc1cc(NC(=O)CNC(=O)Cn2cnc3sc(C)c(C)c3c2=O)cc(OC)c1OC	none (no result: TRPM1 prom inh)
COc1ccc(S(=O)(=O)Nc2cccc(S(=O)(=O)N3CCCCCC3)c2)cc1	none
CCCCN(C(=O)c1cccc(S(=O)(=O)N2CCN(C)CC2)c1)c1c(N)n(CCC)c(=O)[nH]c1=O	none
Cc1ccc(CNC(=O)C2CCC(=O)N(Cc3ccccc3F)C2)s1 (stereo not drawn)	none
CN1/C(=C\C=N\NC(=O)c2cccnc2)C(C)(C)c2ccccc21	none
O=[N+]([O-])C1C(c2ccccc2)=NOC1c1ccccc1O (stereo not drawn)	none
Cc1ccc([N+](=O)[O-])cc1N(CC(=O)NC1CCCC1)S(C)(=O)=O	none
COc1cccc(CNCc2cccnc2)c1OCc1ccccc1	none
CC(C)(C)OC(=O)NCCCCCNC(=O)c1[nH]cnc1C(=O)N[C@@H](Cc1ccccc1)C(=O)OC(C)(C)C	Peg3 prom inh-1 51 | Peg3 prom inh-2 inactive
COc1ccccc1NC(=O)Nc1ccnn1C1CCN(C(=O)C2CCOC2)CC1 (stereo not drawn)	none (no result: TRPM1 prom inh)
O=C(CCc1ccc(O)c(O)c1)NNC(=S)Nc1ccc(Br)cc1Cl	none
Cc1cccc(Cn2cc(/C=C/[N+](=O)[O-])c3ccccc32)c1	none
COCCN(Cc1ccc(OC)cc1)c1c(C)nc2ccc(C(=O)Nc3ccc(NC(C)=O)cc3)cn12	none (no result: TRPM1 prom inh)
CC(/C=N\Nc1nnc2c(n1)[nH]c1c(C)cccc12)=C\c1ccco1	Peg3 prom inh-1 65 | Peg3 prom inh-2 inactive
CN(C)CCNc1ncnc2c1ncn2[C@H]1CN(Cc2ccc(-c3ccccc3)cc2)C[C@@H](CO)O1	Peg3 prom inh-1 80 (no result: TRPM1 prom inh) | Peg3 prom inh-2 75
